{
  "source": "PubChem BioAssay (Tox21)",
  "note": "Inconclusive results are not listed. Active and inactive are the calls of the source. The call rests on the fitted dose curve; in most records, active means well fitted activation curve with a large enough effect in the repeat runs; inconclusive means weak or mixed curves; inactive means no such curve, though single readings can be large or run the other way. On the % scale 0 is the no-effect control and ±100 the full control effect; potency means the concentration at half of the fitted maximal effect.",
  "data": [
    {"experiment": "qHTS assay for small molecules that induce genotoxicity in human embryonic kidney cells expressing luciferase-tagged ATAD5 (AID 651632); further: nearly all actives have a fitted effect of over 15% in size", "details": "HEK293T ATAD5-luciferase induction, 16 h; series mostly up to 83.3 µM; activation: at the top concentration", "text": "U.S. Tox21 Program National Center for Advancing Translational Sciences [NCATS] NIH Chemical Genomics Center [NCGC] U.S. Environmental Protection Agency [EPA] National Institutes of Environmental Health Sciences [NIEHS] National Toxicology Program [NTP] U.S. Food and Drug Administration [FDA] Tox21 Assay Overview: As cancer cells divide rapidly and during every cell division they need to duplicate their genome by DNA replication. The failure to do so results in the cancer cell death. Based on this concept, many chemotherapeutic agents were developed but have limitations such as low efficacy and severe side effects etc. A new cell based assay was developed to find the compounds that effectively block DNA replication either by directly damaging DNA or by inhibiting other cellular mechanisms. Enhanced Level of Genome Instability Gene 1 (ELG1; human ATAD5) protein levels increase in response to various types of DNA damage. Using a luciferase reporter-gene tagged with ATAD5, a cell-based assay [developed by Kyungjae Myung, NHGRI, NIH] was used to measure the induction of ATAD5 in human embryonic kidney cells (HEK293T). So, increase in luciferase activity can be used to identify the compounds that cause genetic stress.\nTox21 Assay Protocol Summary: For genotoxicity screening, 2,000 cells in 5 uL/well were dispensed into white, solid-bottom 1536-well plates using a Multidrop Combi (Thermo Scientific) dispenser. Following transfer of 23 nL compound or DMSO vehicle by a pin tool, the plates were incubated 16 hr at 37C and 5% CO2. 5 ul Amplite (AAT Bioquest, Inc.) was then added to each plate and following 30 min incubation at room temperature, luciferase activity was quantified on a ViewLux CCD-based plate reader.", "values": [
      {"smiles": "O=C(O)c1cc(=O)c2ccccc2o1", "activation": "0.296% (inactive)"},
      {"smiles": "Nc1ccc(C(=O)O)c(O)c1", "activation": "1.17% (inactive)"},
      {"smiles": "CC(=O)c1ccc(C(C)=O)cc1", "activation": "-0.549% [at 95.3 µM] (inactive)"},
      {"smiles": "COC1=C(OC)C(=O)C(CCCCCCCCCCO)=C(C)C1=O", "activation": "-14.7% (inactive)"},
      {"smiles": "CCC(CC)(CC(=O)Nc1cccc(/C=C/c2nc(C3CCC3)cs2)c1)C(=O)O", "activation": "7.39% (inactive)"},
      {"smiles": "CC1(C)[C@@H](O)CC[C@]2(C)[C@H]3C(=O)C=C4[C@@H]5C[C@@](C)(C(=O)O)CC[C@]5(C)CC[C@@]4(C)[C@]3(C)CC[C@@H]12", "Potency": "inactive"},
      {"smiles": "O=c1[nH]c2ccccc2n1CCCN1CCN(C(c2ccccc2)c2ccccc2)CC1", "activation": "-13.7% (inactive)"},
      {"smiles": "CC(C(=O)O)c1ccc2c(c1)[nH]c1ccc(Cl)cc12", "note": "(stereo not given)", "activation": "4.7% (inactive)"},
      {"smiles": "COc1c(C)c2c(c(O)c1C/C=C(\\C)CCC(=O)OCCN1CCOCC1)C(=O)OC2", "activation": "-6.72% (inactive)"},
      {"smiles": "O=C(Oc1ccccc1)Oc1ccccc1", "activation": "-5.17% (inactive)"},
      {"smiles": "COC(=O)c1ccccc1C", "activation": "1.17% (inactive)"},
      {"smiles": "O=C(/C=C/c1ccccc1)OC/C=C/c1ccccc1", "activation": "1.66% (inactive)"},
      {"smiles": "[Cl][Pt-2]([Cl])([Cl])[Cl]", "activation": "2.11% [at 95.3 µM] (inactive)"},
      {"smiles": "COC(C)=O", "Potency": "inactive"},
      {"smiles": "c1cnccn1", "activation": "1.18% [at 95.3 µM] (inactive)"},
      {"smiles": "Clc1nnc(Cl)c2ccccc12", "activation": "3.47% (inactive)"},
      {"smiles": "O=C(O)c1cc(N=Nc2ccc([N+](=O)[O-])cc2)ccc1O", "Potency": "15.1 µM (active)"},
      {"smiles": "CCC(COC(=O)CCS)(COC(=O)CCS)COC(=O)CCS", "activation": "-6.72% (inactive)"},
      {"smiles": "CCc1cccc(CC)c1NC(=O)CN(CC(=O)O)CC(=O)O", "activation": "1.92% [at 39.1 µM] (inactive)"},
      {"smiles": "O=C1c2ccccc2C(=O)N1SC1CCCCC1", "Potency": "inactive"},
      {"smiles": "CCCCC(CC)CN1CN(CC(CC)CCCC)CC(C)(N)C1", "note": "(stereo not given)", "activation": "-1.72% [at 39.1 µM] (inactive)"},
      {"smiles": "COc1ccc(NC(=O)CC(C)=O)cc1", "activation": "-2.86% (inactive)"},
      {"smiles": "C#C[C@]1(O)CC[C@H]2[C@@H]3[C@H](C)CC4=C(CCC(=O)C4)[C@H]3CC[C@@]21C", "activation": "-10.9% (inactive)"},
      {"smiles": "C#C[C@]1(OC(C)=O)CC[C@H]2[C@@H]3CCC4=C[C@@H](OC(C)=O)CC[C@@H]4[C@H]3CC[C@@]21C", "Potency": "inactive"},
      {"smiles": "CC1=Nc2ccccc2C1(C)C", "activation": "2.1% (inactive)"},
      {"smiles": "Cc1ccc(C(=O)O)cc1", "activation": "0.874% [at 95.3 µM] (inactive)"},
      {"smiles": "O=C(O)[C@H](O)[C@@H](O)[C@H](O[C@@H]1O[C@H](CO)[C@H](O)[C@H](O)[C@H]1O)[C@H](O)CO", "activation": "2% [at 39.1 µM] (inactive)"},
      {"smiles": "CCCCCCCCCCCCCC[N+](C)(C)Cc1ccccc1", "Potency": "inactive"},
      {"smiles": "C/C=C/C=C/COC(=O)C(C)C", "activation": "5.72% (inactive)"},
      {"smiles": "COC(=O)C1=C(C)NC(C)=C(C(=O)OCCN2CCN(C(c3ccccc3)c3ccccc3)CC2)C1c1cccc([N+](=O)[O-])c1", "note": "(stereo not given)", "activation": "-13.8% (inactive)"},
      {"smiles": "Cc1ccc(C)cc1", "activation": "0.822% (inactive)"},
      {"smiles": "O=[N+]([O-])c1ccc(O)cc1C(F)(F)F", "activation": "-8.71% (inactive)"},
      {"smiles": "CNC(=O)c1ccccc1Sc1ccc2c(/C=C/c3ccccn3)n[nH]c2c1", "Potency": "0.237 µM (active)"},
      {"smiles": "O=[N+]([O-])c1cccc(C(F)(F)F)c1", "activation": "0.681% [at 95.3 µM] (inactive)"},
      {"smiles": "Cc1cc(C(C#N)c2ccc(Cl)cc2)c(Cl)cc1NC(=O)c1cc(I)cc(I)c1O", "note": "(stereo not given)", "activation": "-12.9% (inactive)"},
      {"smiles": "CN(C)c1ccc(C(=C2C=CC(=[N+](C)C)C=C2)c2ccc(N(C)C)cc2)cc1", "Potency": "inactive"},
      {"smiles": "Cc1ccc(N/N=c2\\c(=O)cc/c(=N\\Nc3ccc(S(=O)(=O)O)cc3)c2=O)c(C)c1", "activation": "-1.85% (inactive)"},
      {"smiles": "Nc1cc(Cl)c(O)c(Cl)c1", "activation": "4.87% (inactive)"},
      {"smiles": "Cc1cc(=O)oc2cc(O)cc(O)c12", "activation": "-6.45% [at 95.3 µM] (inactive)"},
      {"smiles": "NC(=S)NC(N)=S", "activation": "-10.4% (inactive)"}
    ]}
  ]
}
